ChEMBL document CHEMBL1961873, “Compounds: GSK PKIS; Assays: Nanosyn kinase panel” (2012)

Legend:
[1] = molecular target: T1, Serine/threonine-protein kinase D2 (Homo sapiens) (UniProt Q9BZL6); settings: at 1 µM;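 further: mean value of PRKD2 inhibition, from the GSK PKIS screening panel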
T1 sequence (whole entry): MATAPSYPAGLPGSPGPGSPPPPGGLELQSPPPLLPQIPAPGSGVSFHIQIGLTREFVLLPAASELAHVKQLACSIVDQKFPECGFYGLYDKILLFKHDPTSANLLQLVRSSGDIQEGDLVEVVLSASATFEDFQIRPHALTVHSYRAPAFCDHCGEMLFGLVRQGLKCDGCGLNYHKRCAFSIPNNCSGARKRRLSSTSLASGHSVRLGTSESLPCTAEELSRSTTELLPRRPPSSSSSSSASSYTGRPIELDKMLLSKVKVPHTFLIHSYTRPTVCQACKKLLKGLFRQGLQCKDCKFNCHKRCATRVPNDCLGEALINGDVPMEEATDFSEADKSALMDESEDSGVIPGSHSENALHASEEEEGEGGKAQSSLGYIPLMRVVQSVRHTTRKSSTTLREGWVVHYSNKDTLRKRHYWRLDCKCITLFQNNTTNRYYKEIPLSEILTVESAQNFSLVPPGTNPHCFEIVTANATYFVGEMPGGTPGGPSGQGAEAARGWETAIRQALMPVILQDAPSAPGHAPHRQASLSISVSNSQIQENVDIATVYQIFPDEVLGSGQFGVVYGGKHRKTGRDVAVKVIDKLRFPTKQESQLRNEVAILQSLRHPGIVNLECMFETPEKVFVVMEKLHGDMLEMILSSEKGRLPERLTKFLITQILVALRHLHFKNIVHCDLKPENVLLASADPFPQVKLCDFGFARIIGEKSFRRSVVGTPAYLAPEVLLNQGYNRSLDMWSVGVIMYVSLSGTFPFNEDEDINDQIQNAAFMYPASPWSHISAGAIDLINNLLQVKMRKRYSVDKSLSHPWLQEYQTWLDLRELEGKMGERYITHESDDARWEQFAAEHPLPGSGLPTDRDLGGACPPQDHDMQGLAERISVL

[2] = molecular target: T2, Serine/threonine-protein kinase D3 (Homo sapiens) (UniProt O94806); settings: at 0.1 µM
T2 sequence (whole entry): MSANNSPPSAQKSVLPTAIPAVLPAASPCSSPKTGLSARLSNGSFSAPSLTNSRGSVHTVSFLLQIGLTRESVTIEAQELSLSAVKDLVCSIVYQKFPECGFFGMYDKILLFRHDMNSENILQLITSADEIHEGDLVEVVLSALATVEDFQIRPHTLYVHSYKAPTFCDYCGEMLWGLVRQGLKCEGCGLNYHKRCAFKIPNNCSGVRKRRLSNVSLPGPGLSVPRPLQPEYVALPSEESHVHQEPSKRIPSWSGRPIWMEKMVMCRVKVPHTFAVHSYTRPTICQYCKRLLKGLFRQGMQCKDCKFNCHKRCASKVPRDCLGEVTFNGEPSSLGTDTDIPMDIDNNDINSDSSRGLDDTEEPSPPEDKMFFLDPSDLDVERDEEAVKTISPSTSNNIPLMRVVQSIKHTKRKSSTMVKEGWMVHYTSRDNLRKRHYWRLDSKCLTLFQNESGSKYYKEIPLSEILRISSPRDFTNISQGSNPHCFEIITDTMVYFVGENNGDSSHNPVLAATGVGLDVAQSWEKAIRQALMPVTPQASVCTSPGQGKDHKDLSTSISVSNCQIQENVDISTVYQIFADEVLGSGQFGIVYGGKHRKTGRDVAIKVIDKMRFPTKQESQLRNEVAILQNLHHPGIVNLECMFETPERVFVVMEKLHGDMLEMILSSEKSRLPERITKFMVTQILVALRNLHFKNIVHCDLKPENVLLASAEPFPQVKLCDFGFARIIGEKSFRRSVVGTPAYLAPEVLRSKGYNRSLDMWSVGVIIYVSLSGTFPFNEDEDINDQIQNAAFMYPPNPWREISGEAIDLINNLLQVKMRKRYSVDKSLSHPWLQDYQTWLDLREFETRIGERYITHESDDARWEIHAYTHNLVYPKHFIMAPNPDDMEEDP

[3] = molecular target: T2, Serine/threonine-protein kinase D3 (Homo sapiens); settings: at 1 µM
[4] = molecular target: T3, cGMP-dependent protein kinase 1 (Homo sapiens) (UniProt Q13976); settings: at 0.1 µM
T3 sequence (whole entry): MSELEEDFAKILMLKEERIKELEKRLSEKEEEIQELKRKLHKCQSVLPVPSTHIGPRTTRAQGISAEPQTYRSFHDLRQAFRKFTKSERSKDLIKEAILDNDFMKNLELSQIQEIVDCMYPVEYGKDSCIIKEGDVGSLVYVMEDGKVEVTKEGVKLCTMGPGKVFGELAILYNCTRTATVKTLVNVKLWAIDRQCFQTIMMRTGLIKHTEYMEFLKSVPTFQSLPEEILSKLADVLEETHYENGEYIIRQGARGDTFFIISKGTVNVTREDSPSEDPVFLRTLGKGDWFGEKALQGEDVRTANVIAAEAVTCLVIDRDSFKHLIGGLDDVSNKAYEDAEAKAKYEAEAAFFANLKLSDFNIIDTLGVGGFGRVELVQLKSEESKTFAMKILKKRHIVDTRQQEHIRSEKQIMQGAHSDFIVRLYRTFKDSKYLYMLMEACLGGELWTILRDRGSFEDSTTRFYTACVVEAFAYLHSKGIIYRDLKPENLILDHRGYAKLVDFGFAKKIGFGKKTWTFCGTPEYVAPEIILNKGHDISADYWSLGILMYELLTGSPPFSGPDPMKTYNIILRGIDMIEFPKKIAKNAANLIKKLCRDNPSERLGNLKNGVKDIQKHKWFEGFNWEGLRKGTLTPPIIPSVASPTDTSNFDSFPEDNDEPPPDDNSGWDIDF

[5] = molecular target: T3, cGMP-dependent protein kinase 1 (Homo sapiens); settings: at 1 µM
[6] = molecular target: T4, cGMP-dependent protein kinase 2 (Homo sapiens) (UniProt Q13237); settings: at 0.1 µM
T4 sequence (whole entry): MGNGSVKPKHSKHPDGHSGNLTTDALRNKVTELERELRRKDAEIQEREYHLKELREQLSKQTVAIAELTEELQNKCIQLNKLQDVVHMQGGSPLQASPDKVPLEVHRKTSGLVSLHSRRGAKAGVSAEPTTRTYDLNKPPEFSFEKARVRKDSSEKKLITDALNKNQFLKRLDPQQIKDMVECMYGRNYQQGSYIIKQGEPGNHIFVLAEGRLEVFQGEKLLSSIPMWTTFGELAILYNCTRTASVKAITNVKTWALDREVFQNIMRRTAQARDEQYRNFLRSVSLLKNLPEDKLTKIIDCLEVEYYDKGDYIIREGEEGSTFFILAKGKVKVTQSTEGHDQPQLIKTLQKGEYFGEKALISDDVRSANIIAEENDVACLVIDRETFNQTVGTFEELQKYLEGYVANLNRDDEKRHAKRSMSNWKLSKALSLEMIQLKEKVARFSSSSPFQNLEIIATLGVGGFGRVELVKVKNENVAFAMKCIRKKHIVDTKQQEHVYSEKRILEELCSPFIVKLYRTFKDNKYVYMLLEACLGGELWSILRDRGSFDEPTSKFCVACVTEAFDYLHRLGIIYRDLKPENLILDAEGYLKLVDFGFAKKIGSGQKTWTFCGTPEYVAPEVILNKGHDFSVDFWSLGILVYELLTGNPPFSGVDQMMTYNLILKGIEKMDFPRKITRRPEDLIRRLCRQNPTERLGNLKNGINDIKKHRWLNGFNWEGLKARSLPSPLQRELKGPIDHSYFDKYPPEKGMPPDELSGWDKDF

[7] = molecular target: T4, cGMP-dependent protein kinase 2 (Homo sapiens); settings: at 1 µM
[8] = molecular target: T5, cAMP-dependent protein kinase catalytic subunit PRKX (Homo sapiens) (UniProt P51817); settings: at 0.1 µM
T5 sequence (whole entry): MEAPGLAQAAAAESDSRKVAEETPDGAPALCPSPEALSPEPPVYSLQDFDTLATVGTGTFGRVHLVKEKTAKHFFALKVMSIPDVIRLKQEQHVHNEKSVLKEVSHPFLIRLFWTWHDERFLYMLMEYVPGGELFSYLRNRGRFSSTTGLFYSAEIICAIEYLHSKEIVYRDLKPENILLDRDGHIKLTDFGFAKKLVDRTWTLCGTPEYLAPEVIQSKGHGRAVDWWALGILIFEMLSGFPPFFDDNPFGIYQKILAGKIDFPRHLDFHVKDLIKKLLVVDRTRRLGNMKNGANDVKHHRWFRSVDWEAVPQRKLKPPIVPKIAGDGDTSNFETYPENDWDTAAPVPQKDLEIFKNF

[9] = molecular target: T5, cAMP-dependent protein kinase catalytic subunit PRKX (Homo sapiens); settings: at 1 µM
[10] = molecular target: Rho-associated protein kinase 1 (Homo sapiens) (UniProt Q13464); settings: at 0.1 µM
[11] = molecular target: Rho-associated protein kinase 1 (Homo sapiens) (UniProt Q13464); settings: at 1 µM
[12] = molecular target: Rho-associated protein kinase 2 (Homo sapiens) (UniProt O75116); settings: at 0.1 µM
[13] = molecular target: Rho-associated protein kinase 2 (Homo sapiens) (UniProt O75116); settings: at 1 µM
[14] = molecular target: Ribosomal protein S6 kinase alpha-1 (Homo sapiens) (UniProt Q15418); settings: at 0.1 µM
[15] = molecular target: Ribosomal protein S6 kinase alpha-1 (Homo sapiens) (UniProt Q15418); settings: at 1 µM
[16] = molecular target: Ribosomal protein S6 kinase alpha-3 (Homo sapiens) (UniProt P51812); settings: at 0.1 µM
[17] = molecular target: Ribosomal protein S6 kinase alpha-3 (Homo sapiens) (UniProt P51812); settings: at 1 µM
[18] = molecular target: Ribosomal protein S6 kinase alpha-2 (Homo sapiens) (UniProt Q15349); settings: at 0.1 µM
[19] = molecular target: Ribosomal protein S6 kinase alpha-2 (Homo sapiens) (UniProt Q15349); settings: at 1 µM
[20] = molecular target: Ribosomal protein S6 kinase alpha-6 (Homo sapiens) (UniProt Q9UK32); settings: at 0.1 µM;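 further: reported value is the mean inhibition of RSK4, from the GSK PKIS kinase inhibitor screen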
Ribosomal protein S6 kinase alpha-6 (Homo sapiens), sequence (Q9UK32 whole entry): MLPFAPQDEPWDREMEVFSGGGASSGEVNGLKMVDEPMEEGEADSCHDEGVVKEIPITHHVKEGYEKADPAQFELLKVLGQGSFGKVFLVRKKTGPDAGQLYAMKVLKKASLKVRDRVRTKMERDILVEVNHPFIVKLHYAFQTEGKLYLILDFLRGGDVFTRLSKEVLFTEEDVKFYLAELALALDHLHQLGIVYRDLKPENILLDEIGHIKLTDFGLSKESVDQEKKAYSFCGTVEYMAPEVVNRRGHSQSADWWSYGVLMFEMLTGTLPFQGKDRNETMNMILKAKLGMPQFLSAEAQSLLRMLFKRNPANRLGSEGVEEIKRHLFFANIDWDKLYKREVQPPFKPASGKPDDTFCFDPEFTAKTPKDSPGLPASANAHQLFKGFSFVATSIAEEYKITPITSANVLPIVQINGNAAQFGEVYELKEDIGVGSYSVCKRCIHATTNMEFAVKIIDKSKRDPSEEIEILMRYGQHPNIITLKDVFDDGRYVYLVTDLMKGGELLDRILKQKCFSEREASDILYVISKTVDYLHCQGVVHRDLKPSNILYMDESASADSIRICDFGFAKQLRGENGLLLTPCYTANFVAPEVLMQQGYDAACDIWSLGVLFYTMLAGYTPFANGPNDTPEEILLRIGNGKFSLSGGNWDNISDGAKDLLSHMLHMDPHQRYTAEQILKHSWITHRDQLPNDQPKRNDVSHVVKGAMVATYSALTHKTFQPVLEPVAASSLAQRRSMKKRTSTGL

Ribosomal protein S6 kinase alpha-2 (Homo sapiens), sequence (Q15349 whole entry): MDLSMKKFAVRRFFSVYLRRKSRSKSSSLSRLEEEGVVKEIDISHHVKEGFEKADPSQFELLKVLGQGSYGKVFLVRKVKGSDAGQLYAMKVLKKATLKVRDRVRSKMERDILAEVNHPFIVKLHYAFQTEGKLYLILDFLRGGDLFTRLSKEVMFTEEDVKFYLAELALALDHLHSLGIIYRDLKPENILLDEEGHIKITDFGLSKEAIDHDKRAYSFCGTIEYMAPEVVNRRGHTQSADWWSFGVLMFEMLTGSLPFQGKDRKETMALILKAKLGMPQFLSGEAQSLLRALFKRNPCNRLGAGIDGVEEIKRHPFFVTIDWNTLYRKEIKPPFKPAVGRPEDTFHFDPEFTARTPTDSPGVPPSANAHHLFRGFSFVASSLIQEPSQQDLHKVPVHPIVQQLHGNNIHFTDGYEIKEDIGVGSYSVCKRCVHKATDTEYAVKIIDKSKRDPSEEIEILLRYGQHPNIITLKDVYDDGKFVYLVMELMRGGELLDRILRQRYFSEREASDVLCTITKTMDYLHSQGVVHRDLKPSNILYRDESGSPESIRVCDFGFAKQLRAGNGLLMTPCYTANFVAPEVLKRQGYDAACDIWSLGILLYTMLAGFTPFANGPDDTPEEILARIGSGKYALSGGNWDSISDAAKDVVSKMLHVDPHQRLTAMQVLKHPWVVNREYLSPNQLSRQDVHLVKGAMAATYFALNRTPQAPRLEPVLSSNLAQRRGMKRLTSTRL
Ribosomal protein S6 kinase alpha-3 (Homo sapiens), sequence (P51812 whole entry): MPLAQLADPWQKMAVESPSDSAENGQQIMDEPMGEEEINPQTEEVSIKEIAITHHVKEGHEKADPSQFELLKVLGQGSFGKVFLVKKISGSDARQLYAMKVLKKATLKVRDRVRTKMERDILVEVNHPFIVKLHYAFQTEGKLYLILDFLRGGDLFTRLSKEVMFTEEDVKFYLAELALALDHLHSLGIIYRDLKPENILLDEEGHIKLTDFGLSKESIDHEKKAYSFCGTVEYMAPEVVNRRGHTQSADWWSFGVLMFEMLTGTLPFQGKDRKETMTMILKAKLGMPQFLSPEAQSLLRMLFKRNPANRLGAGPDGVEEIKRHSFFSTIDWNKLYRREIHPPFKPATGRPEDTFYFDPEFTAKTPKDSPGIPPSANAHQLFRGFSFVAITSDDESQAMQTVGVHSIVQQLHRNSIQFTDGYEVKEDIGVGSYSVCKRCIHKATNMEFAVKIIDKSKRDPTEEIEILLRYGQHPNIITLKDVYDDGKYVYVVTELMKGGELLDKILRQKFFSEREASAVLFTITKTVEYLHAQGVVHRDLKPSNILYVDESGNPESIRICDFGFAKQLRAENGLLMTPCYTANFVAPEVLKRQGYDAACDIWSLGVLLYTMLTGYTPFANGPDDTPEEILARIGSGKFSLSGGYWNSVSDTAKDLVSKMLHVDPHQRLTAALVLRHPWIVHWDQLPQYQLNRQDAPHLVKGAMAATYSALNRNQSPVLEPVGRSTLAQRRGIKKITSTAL
Ribosomal protein S6 kinase alpha-1 (Homo sapiens), sequence (Q15418 whole entry): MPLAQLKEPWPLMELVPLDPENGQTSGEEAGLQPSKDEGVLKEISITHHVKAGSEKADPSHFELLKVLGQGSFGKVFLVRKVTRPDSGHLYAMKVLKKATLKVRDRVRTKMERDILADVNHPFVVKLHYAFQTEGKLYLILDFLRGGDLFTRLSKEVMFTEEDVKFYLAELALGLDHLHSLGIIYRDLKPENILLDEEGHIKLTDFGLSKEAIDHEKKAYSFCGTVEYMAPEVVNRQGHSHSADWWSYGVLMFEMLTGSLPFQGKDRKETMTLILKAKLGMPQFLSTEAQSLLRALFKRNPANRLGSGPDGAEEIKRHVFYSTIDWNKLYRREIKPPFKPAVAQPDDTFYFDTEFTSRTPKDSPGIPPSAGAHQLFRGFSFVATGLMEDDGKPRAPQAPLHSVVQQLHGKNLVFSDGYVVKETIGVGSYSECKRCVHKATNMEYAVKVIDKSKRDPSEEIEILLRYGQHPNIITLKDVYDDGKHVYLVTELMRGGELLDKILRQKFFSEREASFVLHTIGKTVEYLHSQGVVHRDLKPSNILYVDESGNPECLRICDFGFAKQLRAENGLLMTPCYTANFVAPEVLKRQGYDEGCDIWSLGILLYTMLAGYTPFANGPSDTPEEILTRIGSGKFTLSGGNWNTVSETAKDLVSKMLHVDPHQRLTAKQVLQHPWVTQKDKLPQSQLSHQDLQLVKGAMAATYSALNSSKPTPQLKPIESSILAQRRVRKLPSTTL
Rho-associated protein kinase 1 (Homo sapiens), sequence (Q13464 2-1354 limits assumed): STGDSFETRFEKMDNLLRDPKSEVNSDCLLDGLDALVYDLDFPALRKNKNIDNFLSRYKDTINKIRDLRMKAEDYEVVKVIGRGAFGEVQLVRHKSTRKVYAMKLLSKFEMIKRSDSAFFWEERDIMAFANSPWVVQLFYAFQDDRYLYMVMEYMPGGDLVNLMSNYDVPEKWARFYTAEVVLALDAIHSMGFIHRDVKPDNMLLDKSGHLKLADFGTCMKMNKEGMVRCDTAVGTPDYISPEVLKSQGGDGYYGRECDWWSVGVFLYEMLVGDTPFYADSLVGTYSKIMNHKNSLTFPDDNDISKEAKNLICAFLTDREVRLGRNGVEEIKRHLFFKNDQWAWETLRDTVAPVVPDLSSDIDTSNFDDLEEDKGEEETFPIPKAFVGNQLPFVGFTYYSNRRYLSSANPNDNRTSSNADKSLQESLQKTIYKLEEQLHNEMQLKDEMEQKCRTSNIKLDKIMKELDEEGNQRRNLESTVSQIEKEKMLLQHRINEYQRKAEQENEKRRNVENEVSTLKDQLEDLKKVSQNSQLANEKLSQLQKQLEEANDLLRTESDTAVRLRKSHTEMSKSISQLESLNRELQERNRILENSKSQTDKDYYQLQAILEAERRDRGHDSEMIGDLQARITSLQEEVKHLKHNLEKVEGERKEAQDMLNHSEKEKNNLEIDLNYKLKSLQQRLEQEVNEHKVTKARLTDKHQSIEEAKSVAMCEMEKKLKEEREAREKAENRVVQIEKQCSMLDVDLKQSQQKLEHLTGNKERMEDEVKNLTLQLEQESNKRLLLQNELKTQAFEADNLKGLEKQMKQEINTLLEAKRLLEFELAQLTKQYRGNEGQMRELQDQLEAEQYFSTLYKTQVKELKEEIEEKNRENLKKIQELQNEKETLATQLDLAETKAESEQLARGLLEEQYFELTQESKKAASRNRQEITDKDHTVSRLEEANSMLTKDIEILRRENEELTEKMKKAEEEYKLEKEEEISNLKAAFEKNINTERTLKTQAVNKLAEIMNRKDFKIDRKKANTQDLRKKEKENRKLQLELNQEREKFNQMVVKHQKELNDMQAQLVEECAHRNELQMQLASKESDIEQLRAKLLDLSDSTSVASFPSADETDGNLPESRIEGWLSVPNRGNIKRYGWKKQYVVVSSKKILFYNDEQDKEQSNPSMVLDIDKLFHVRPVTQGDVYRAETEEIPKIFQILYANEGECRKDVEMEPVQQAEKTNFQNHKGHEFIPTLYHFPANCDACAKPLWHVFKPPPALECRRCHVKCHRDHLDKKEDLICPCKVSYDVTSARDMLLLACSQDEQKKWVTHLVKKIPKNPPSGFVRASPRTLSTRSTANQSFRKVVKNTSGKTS

COc1ccc2ncnc(Nc3ccc(OCc4ccccc4)cc3)c2c1
inhibition [1]: 2.88% | inhibition [2]: 0.89% | inhibition [3]: 2.6% | inhibition [4]: 0.77% | inhibition [5]: 1.95% | inhibition [6]: 0.94% | inhibition [7]: 2.5% | inhibition [8]: 1.23% | inhibition [9]: 1.9% | inhibition [10]: -0.05% | inhibition [11]: -0.47% | inhibition [12]: 1.37% | inhibition [13]: 1.27% | inhibition [14]: 0.33% | inhibition [15]: 0.98% | inhibition [16]: 1.83% | inhibition [17]: 1.15% | inhibition [18]: 0.9% | inhibition [19]: 0.99% | inhibition [20]: 1.03%

Cc1ccc2c(-c3ccnc(Nc4cccc(C(F)(F)F)c4)n3)c(-c3ccccc3)nn2n1
inhibition [1]: 56.8% | inhibition [2]: 11.6% | inhibition [3]: 51.5% | inhibition [4]: 3.11% | inhibition [5]: 5.07% | inhibition [6]: 3.26% | inhibition [7]: 4.35% | inhibition [8]: 2.65% | inhibition [9]: 2.54% | inhibition [10]: 3.08% | inhibition [11]: 3.58% | inhibition [12]: 3.31% | inhibition [13]: 3.33% | inhibition [14]: 0.52% | inhibition [15]: 2.33% | inhibition [16]: -0.67% | inhibition [17]: 0.59% | inhibition [18]: 3.58% | inhibition [19]: 3.98% | inhibition [20]: 0.82%

NC(=O)c1sc(-n2cnc3ccccc32)cc1OCc1ccccc1Br
inhibition [1]: 6.86% | inhibition [2]: 5.8% | inhibition [3]: 8.54% | inhibition [4]: 3.41% | inhibition [5]: 5.69% | inhibition [6]: 3.61% | inhibition [7]: 5.73% | inhibition [8]: 3.19% | inhibition [9]: 5.64% | inhibition [10]: 2.06% | inhibition [11]: 3.15% | inhibition [12]: 2.13% | inhibition [13]: 3.77% | inhibition [14]: 1.32% | inhibition [15]: 3.02% | inhibition [16]: 1.56% | inhibition [17]: 2.97% | inhibition [18]: 3.5% | inhibition [19]: 4.96% | inhibition [20]: 2.09%

O=C1Nc2ccc(-c3cccnc3)cc2C1=Cc1cc(Br)c(O)c(Br)c1
inhibition [1]: 4.38% | inhibition [2]: 4.62% | inhibition [3]: 5.23% | inhibition [4]: 4.28% | inhibition [5]: 11% | inhibition [6]: 2.46% | inhibition [7]: 4.63% | inhibition [8]: 1.55% | inhibition [9]: -0.22% | inhibition [10]: 1.68% | inhibition [11]: 4.77% | inhibition [12]: 2.87% | inhibition [13]: 7.43% | inhibition [14]: 2.15% | inhibition [15]: 2.73% | inhibition [16]: 0.76% | inhibition [17]: -1.29% | inhibition [18]: 1.03% | inhibition [19]: 3.66% | inhibition [20]: 1.69%

O=C1Nc2ccccc2/C1=C/Nc1ccc2[nH]c(=O)[nH]c2c1
inhibition [1]: 14% | inhibition [2]: 5.54% | inhibition [3]: 11.7% | inhibition [4]: 1.49% | inhibition [5]: 6.34% | inhibition [6]: 3.41% | inhibition [7]: 13.8% | inhibition [8]: 2.23% | inhibition [9]: 8.47% | inhibition [10]: 0.24% | inhibition [11]: 4.42% | inhibition [12]: 3.76% | inhibition [13]: 13.7% | inhibition [14]: 3.61% | inhibition [15]: 20.9% | inhibition [16]: 2.19% | inhibition [17]: 14.7% | inhibition [18]: 4.19% | inhibition [19]: 20.5% | inhibition [20]: 2.19%

COc1ccc(-c2nn3ncccc3c2-c2ccnc(Nc3cccc(C(F)(F)F)c3)n2)cc1
inhibition [1]: 3.1% | inhibition [2]: 3.18% | inhibition [3]: 3.3% | inhibition [4]: 1.97% | inhibition [5]: 2.64% | inhibition [6]: 1.78% | inhibition [7]: 2.6% | inhibition [8]: 2.11% | inhibition [9]: 1.89% | inhibition [10]: 0.25% | inhibition [11]: 0.6% | inhibition [12]: 2.74% | inhibition [13]: 1.41% | inhibition [14]: 1.07% | inhibition [15]: 2.11% | inhibition [16]: 1.27% | inhibition [17]: 1.97% | inhibition [18]: 1.64% | inhibition [19]: 2.11% | inhibition [20]: 0.81%

Nc1nccc(-c2c(-c3ccc(F)cc3)ncn2CCCN2CCOCC2)n1
inhibition [1]: 4.5% | inhibition [2]: 4.8% | inhibition [3]: 4.86% | inhibition [4]: 4.04% | inhibition [5]: 4.99% | inhibition [6]: 2.72% | inhibition [7]: 3.95% | inhibition [8]: 2.51% | inhibition [9]: 5.13% | inhibition [10]: 2.49% | inhibition [11]: 3.31% | inhibition [12]: 4.99% | inhibition [13]: 5.24% | inhibition [14]: 2.16% | inhibition [15]: 4.6% | inhibition [16]: 1.92% | inhibition [17]: 2.6% | inhibition [18]: 3.04% | inhibition [19]: 2.27% | inhibition [20]: 2.26%
